# Screening data from PubChem BioAssay.
# This is one part of a sample in which hits are shown more often than they occur.
# IDE exosite FP = displaces the probe from the exo-site of human IDE; purified IDE, FL-6b probe fluorescence polarization; stronger effect = lower value; P14735; z-score at 20 µM; 6.3% of 17,000 active; AID 1259349;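 active means z-score of -3 or lower, meaning strong loss of probe binding signal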;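 further: His-tagged human IDE residues 42-1019 made in E. coli with 30 nM FL-6b probe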
# * = called active by the depositor; ! = a repeat was not active.
SMILES,IDE exosite FP
O=C(Nc1cccc(Cl)c1)N[C@@H]1CC[C@H](CCn2cc(Cc3ccccc3)nn2)O[C@@H]1CO,-0.792
COc1cccc(-c2ccc([C@@H]3[C@H](CO)N4CCCCN(C(=O)c5ccc6c(c5)OCO6)C[C@@H]34)cc2)c1,-1.95
CC(C)NC(=O)N1CCCCN2[C@H](C1)[C@H](c1ccc(C#CC3CC3)cc1)[C@@H]2CO,-2.35
COc1ccc(-c2ccc([C@H]3[C@@H](CO)N4CCCCN(S(=O)(=O)c5cccs5)C[C@@H]34)cc2)cc1,4.44
CCC(=O)N1CCCCN2[C@H](C1)[C@H](c1ccc(-c3ccc(F)cc3)cc1)[C@@H]2CO,1.53
O=C(Cc1ccccc1)N1CC(=O)N2[C@H](CO)[C@H](c3ccc(Br)cc3)[C@H]2C1,-1.63
CC(C)NC(=O)N1CCCCN2[C@@H](CO)[C@H](c3ccc(C#Cc4ccccc4F)cc3)[C@@H]2C1,-12.7*
COc1ccc(-c2ccc([C@@H]3[C@@H](CO)N(C(=O)NC(C)C)[C@H]3C#N)cc2)cc1,0.163
C[C@@H]1CCCCO[C@H](CN(C)S(=O)(=O)c2ccc(F)cc2)[C@@H](C)CN([C@H](C)CO)C(=O)c2cc(NC(=O)CCCCCC(=O)Nc3ccccc3N)ccc2O1,-0.105
COc1ccccc1-c1ccc([C@@H]2[C@H]3CN(S(=O)(=O)c4cn(C)cn4)CCCCN3[C@H]2CO)cc1,-8.45*
COc1ccc(-c2ccc(C3[C@H]4CNC[C@@H]3N4C(=O)NC3CCCC3)cc2)cc1 (stereo not given in full),3.02
CC(C)NC(=O)N1CCCCN2[C@@H](CO)[C@@H](c3ccc(C#C[C@H](C)O)cc3)[C@@H]2C1,0.296
COc1cccc(-c2ccc([C@H]3[C@H](C#N)N(C(=O)c4ccccn4)[C@H]3CO)cc2)c1,-2.87
Cn1cnc(S(=O)(=O)N2CCCCN3[C@H](C2)[C@H](c2ccc(C4=CCCCC4)cc2)[C@@H]3CO)c1,0.242
CS(=O)(=O)N1[C@H](C#N)[C@H](c2ccccc2-c2ccccc2F)[C@H]1CO,-0.992
COc1ccccc1-c1ccccc1[C@H]1[C@@H](CO)N(C(=O)C2CC2)[C@H]1C#N,2.14
CCC(=O)N1CCCCN2[C@H](CO)[C@@H](c3ccc(-c4ccc(F)cc4)cc3)[C@H]2C1,1.42
CC(=O)NC[C@H]1[C@@H](c2ccc(C3=CCCC3)cc2)[C@@H](CO)N1C(=O)C1CCC1,0.913
COCC(=O)N1CC(=O)N2[C@H](C1)[C@@H](c1ccc(-c3ccccc3C)cc1)[C@@H]2CO,-13.6*
CN(C)C(=O)c1ccc(-c2ccc([C@@H]3[C@@H](C#N)N(C(=O)Cc4ccccn4)[C@H]3CO)cc2)cc1,0.855
COCCN(C[C@H]1[C@H](c2ccccc2)[C@@H](CO)N1C(=O)C1CCC1)C(C)=O,3.4
Cc1cccc(-c2ccc(C3[C@@H]4CN(C(=O)C5CCOCC5)C[C@H]3N4)cc2)c1 (stereo not given in full),-5.14*
Cc1ccc(S(=O)(=O)N2C[C@@H]3N[C@H](C2)C3c2ccc(/C=C/c3ccccc3)cc2)cc1 (stereo not given in full),4.19
O=C(C1CCCC1)N1CC(=O)N2[C@@H](CO)[C@@H](c3ccc(Br)cc3)[C@@H]2C1,0.209
C[C@@H]1CCCCO[C@@H](CN(C)C(=O)Nc2ccc(C(F)(F)F)cc2)[C@H](C)CN([C@@H](C)CO)C(=O)c2cc(NS(=O)(=O)c3cn(C)cn3)ccc2O1,-0.0505
SMILES,IDE exosite FP
Cc1ccccc1-c1ccc([C@@H]2[C@@H](CO)N3CCCCN(C(=O)Nc4ccc(F)cc4)C[C@H]23)cc1,1.81
Cc1ccccc1-c1ccc([C@H]2[C@@H](CO)N3CCCCN(S(C)(=O)=O)C[C@@H]23)cc1,-2.31
O=C(C[C@@H]1CC[C@@H]2[C@H](COC[C@H](O)CN2S(=O)(=O)c2cccc(Cl)c2)O1)N1CCOCC1,1.25
N#C[C@H]1[C@H](c2ccc(-c3cncnc3)cc2)[C@@H](CO)N1C(=O)C1CCOCC1,0.76
COc1cccc(-c2ccccc2[C@H]2[C@@H](C#N)N(C(=O)c3ccccn3)[C@@H]2CO)c1,-0.393
O=C(C1CCOCC1)N1CC(=O)N2[C@@H](CO)[C@H](c3ccc(C4=CCCC4)cc3)[C@@H]2C1,1.12
CCC(=O)N1CC(=O)N2[C@H](CO)[C@@H](c3ccc(C#Cc4cccc(F)c4)cc3)[C@H]2C1,2.61
C[C@@H](O)C#Cc1ccc([C@H]2[C@H](CO)N3CCCCN(C(=O)c4cccc(F)c4)C[C@@H]23)cc1,-0.0617
COc1cccc(C#Cc2ccc([C@@H]3[C@@H](CO)N4C(=O)CN(C(=O)c5ccncc5)C[C@@H]34)cc2)c1,-3.24*
CC(=O)N1CC(=O)N2[C@H](CO)[C@@H](c3ccc(-c4ccc(C#N)cc4)cc3)[C@@H]2C1,1.76
COc1cccc(C#Cc2ccc([C@H]3[C@@H](CO)N4C(=O)CN(C(=O)c5ccncc5)C[C@@H]34)cc2)c1,-7.29*
N#C[C@@H]1[C@H](c2ccc(C3=CCCCC3)cc2)[C@H](CO)N1C(=O)Nc1ccccc1F,0.638
COc1ccccc1-c1ccc(C2[C@@H]3CN(C(=O)c4ccncc4)C[C@H]2N3)cc1 (stereo not given in full),-7.28*!
c1ccc(CN2C[C@@H]3N[C@H](C2)C3c2ccc(-c3ccncc3)cc2)cc1 (stereo not given in full),2.42
Cn1cnc(S(=O)(=O)N2CCCCN3[C@H](CO)[C@@H](c4ccc(-c5ccc(F)cc5)cc4)[C@H]3C2)c1,2.16
COc1ccc(S(=O)(=O)Nc2ccc3c(c2)OC[C@@H](C)N(Cc2cc(F)ccc2F)C[C@@H](C)[C@H](OC)CN(C)C3=O)cc1,1.03
Cc1ccccc1-c1ccc([C@H]2[C@H]3CN(C(=O)c4cccnc4)CCCCN3[C@H]2CO)cc1,0.895
CCCNC(=O)N1CC(=O)N2[C@H](C1)[C@@H](c1ccc(C#Cc3cccc(F)c3)cc1)[C@@H]2CO,-3
COCC(=O)N1CCCCN2[C@H](CO)[C@@H](c3ccc(-c4ccccc4)cc3)[C@H]2C1,0.758
O=C(C1CC1)N1CC(=O)N2[C@@H](CO)[C@H](c3ccc(-c4ccccc4F)cc3)[C@@H]2C1,0.709
O=C(Nc1ccccc1F)N1CCCCN2[C@H](CO)[C@H](c3ccc(/C=C/c4ccccc4)cc3)[C@H]2C1,-4.93*
Cc1noc(C)c1S(=O)(=O)Nc1ccc2c(c1)C(=O)N([C@@H](C)CO)C[C@@H](C)[C@H](CN(C)C(=O)Nc1cccc3ccccc13)OCCCC[C@@H](C)O2,-1.75
Cc1ccc(S(=O)(=O)N2C[C@H](O)COC[C@@H]3O[C@H](CC(=O)NCc4ccc5c(c4)OCO5)CC[C@H]32)cc1,-0.441
CCS(=O)(=O)N1CCCCN2[C@H](C1)[C@H](c1ccc(-c3ccccc3F)cc1)[C@@H]2CO,0.99
COc1cccc(-c2ccc([C@H]3[C@H](CO)N4CCCCN(Cc5cncnc5)C[C@@H]34)cc2)c1,-3.01*
SMILES,IDE exosite FP
C[C@H]1CC(=O)N[C@@H](c2ccccc2)C/C=C\C[C@H](c2ccccc2)NC1=O,-0.412
CN(C)CC#Cc1ccc([C@@H]2[C@H]3CN(C(=O)C4CCC4)CCCCN3[C@H]2CO)cc1,0.919
CCS(=O)(=O)N1CC(=O)N2[C@H](CO)[C@@H](c3ccc(-c4ccccc4F)cc3)[C@@H]2C1,-11*
O=C(NC[C@H]1[C@H](c2ccccc2)[C@H](CO)N1C(=O)Cc1ccncc1)C1CCC1,-0.43
CCC(=O)N(C)C[C@@H]1[C@@H](c2ccc(C3=CCCCC3)cc2)[C@H](CO)N1C(C)=O,3.63
CCC(=O)N1[C@@H](CO)[C@@H](c2ccccc2)[C@@H]1CN(CC)C(=O)NC1CCCC1,1.18
N#C[C@H]1[C@H](c2ccc(-c3ccccc3F)cc2)[C@H](CO)N1C(=O)c1ccccn1,-3.1*
COc1ccc2c3c([nH]c2c1)[C@H](CO)N(C(C)=O)CC31CCN(C(=O)Nc2ccc(F)cc2F)CC1,0.533
CC[C@@H]1C/C=C\C[C@H](c2ccc(OC)cc2OC)NC(=O)[C@H](C)CC(=O)N1,-0.612
